This note sets out measurements from the supplement of paper PMC12494721.

Counter-ions that a name gives are not always drawn.

The assay concerns Ruminococcus gnavus DSM 108212. Put plainly: growth (OD595) fold change vs plate DMSO controls (fold change (ratio)); higher = more growth. The note with it: incubation time: 27 h, anaerobic, 37 °C. The gist of the method:
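Growth is calculated as fold change against the median of the DMSO control wells on each plate. Readings at 595 nm from anaerobic mGAM cultures (96-well, 27 h, 37 °C) were blank-subtracted, background-corrected with 20 µM compound solutions in water, and converted to OD by a calibration factor of 5. Fold changes above 1.5 were recorded as NA, and results are means of 2 biological replicates.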
`CC(=O)OCC(CCn1cnc2cnc(N)nc21)COC(C)=O` [Famciclovir] (20 µM): the growth came out at 0.993.

As for `COC(c1ccccc1)(c1ccccc1)[C@H](Oc1nc(C)cc(C)n1)C(=O)O` [Ambrisentan] (20 µM), the growth was determined as 1.04.

Turning to `C[C@H](CCC(=O)O)[C@H]1CC[C@H]2[C@@H]3[C@@H](O)C[C@@H]4C[C@H](O)CC[C@]4(C)[C@H]3CC[C@]12C` [Urosiol] (20 µM), the growth worked out at 1.02.

As for `C=C(CC)C(=O)c1ccc(OCC(=O)O)c(Cl)c1Cl` [Ethacrynic acid] (20 µM), the growth turned out to be 1.19.

Regarding `C[C@]12CC[C@@H]3c4ccc(O)cc4CC[C@H]3[C@@H]1C[C@@H](O)[C@@H]2O` [Estriol] (20 µM), the growth was 1.15.

For `Cc1cc2cc3c(C)cc(=O)oc3c(C)c2o1` [Trioxsalen] (20 µM), the growth turned out to be 1.02.

As to `O=C(Nc1cccc2c(=O)cc(-c3nnn[nH]3)oc12)c1ccc(OCCCCc2ccccc2)cc1` [Pranlukast] (20 µM), the growth came out at 0.934.

On to `C[N+]1(C)CCC(OC(=O)C(O)(c2ccccc2)C2CCCC2)C1` (centres undefined) [Glycopyrrolate bromide] (20 µM), for which the growth is 0.959.

Turning to `CC(C)(O)c1ccccc1CC[C@@H](SCC1(CC(=O)O)CC1)c1cccc(/C=C/c2ccc3ccc(Cl)cc3n2)c1` [Montelukast] (20 µM), the growth worked out at 0.923.

As to `C[C@@H]1C[C@H]2[C@@H]3C[C@H](F)C4=CC(=O)C=C[C@]4(C)[C@@]3(Cl)[C@@H](O)C[C@]2(C)[C@H]1C(=O)COC(=O)C(C)(C)C` [Clocortolone pivalate] (20 µM), the growth is 0.992.

Take `CCOC(=O)C1=C[C@]2(CC)CCCN3CCc4c(n1c1ccccc41)[C@@H]32` [Vinpocetine] (20 µM): the growth amounted to 1.14.

`Clc1ccccc1C(c1ccccc1)(c1ccccc1)n1ccnc1` [Clotrimazole] (20 µM): the growth came out at 0.513.

With `CC(C[N+](C)(C)C)OC(N)=O` (centres undefined) [Bethanechol chloride] (20 µM), the growth is 0.707.

As to `C=CC(N)CCC(=O)O` (centres undefined) [Vigabatrin hydrochloride] (20 µM), the growth turned out to be 0.977.

For `C=C1C[C@@]23CC[C@H]4[C@@](C)(CCC[C@@]4(C)C(=O)O[C@@H]4O[C@H](CO)[C@@H](O)[C@H](O)[C@H]4O)[C@@H]2CC[C@]1(O[C@@H]1O[C@H](CO)[C@@H](O)[C@H](O)[C@H]1O[C@@H]1O[C@H](CO)[C@@H](O)[C@H](O)[C@H]1O)C3` [Stevioside] (50 µM), the growth came out at 0.976.

Take `CCCN(CCC)C(=O)C(CCC(=O)O)NC(=O)c1ccccc1` (centres undefined) [Proglumide] (20 µM): the growth came to 0.78.

On to `CN1CCC(=C2c3ccccc3CC(=O)c3sccc32)CC1` [Ketotifen fumarate] (20 µM), for which the growth is 1.

As to `Cc1ccc(-c2ncc(Cl)cc2-c2ccc(S(C)(=O)=O)cc2)cn1` [Etoricoxib] (20 µM), the growth came to 0.73.

For the molecule `C[C@@H](O)[C@H]1C(=O)N2C(C(=O)O)=C(S[C@@H]3CN[C@H](C(=O)N(C)C)C3)[C@H](C)[C@H]12` [Meropenem] (20 µM), the growth is 0.

For `CC(C)(C)c1ccc(C(O)CCCN2CCC(C(O)(c3ccccc3)c3ccccc3)CC2)cc1` (centres undefined) [Terfenadine] (20 µM), the growth was found to be 1.21.

Take `CC(NN)c1ccccc1` (centres undefined) [Mebanazine] (20 µM): the growth was found to be 0.887.

For `OCCN1CCN(CC/C=C2/c3ccccc3Sc3ccc(C(F)(F)F)cc32)CC1` [Flupentixol dihydrochloride cis-(Z)] (20 µM), the growth worked out at 0.925.

As to `C#CCN(C)CCCOc1ccc(Cl)cc1Cl` [Clorgyline hydrochloride] (20 µM), the growth worked out at 0.97.

As to `CN(C)C(=O)C(CCN1CCC(O)(c2ccc(Cl)cc2)CC1)(c1ccccc1)c1ccccc1` [Loperamide hydrochloride] (20 µM), the growth was found to be 0.853.

In the case of `CC[N+](CC)(CC(=O)Nc1c(C)cccc1C)Cc1ccccc1` [Denatonium benzoate] (20 µM), the growth was determined as 1.02.

Take `COc1cc(C)c(/C=C/C(C)=C/C=C/C(C)=C/C(=O)O)c(C)c1C` [Acitretin] (20 µM): the growth is 1.09.

`Nc1ccn([C@@H]2O[C@H](CO)[C@@H](O)[C@@H]2O)c(=O)n1` [Cytarabine] (20 µM): the growth was determined as 0.571.

With `COc1ccc2cc([C@H](C)C(=O)O)ccc2c1` [(S)-Naproxen] (20 µM), the growth amounted to 1.08.

Consider `COC(=O)Nc1nc2cc(C(=O)c3ccc(F)cc3)ccc2[nH]1` [Flubendazol] (20 µM), for which the growth came out at 1.04.

In the case of `O=C(O)COc1nn(Cc2ccccc2)c2ccccc12` [Bendazac] (20 µM), the growth came out at 1.02.

As to `O=C(O)Cc1ccc(-c2ccccc2)cc1` [Felbinac] (20 µM), the growth was 1.01.

As for `CCOc1ccc2c(c1)C(C)=CC(C)(C)N2` [Ethoxyquin] (20 µM), the growth was 1.22.

For the molecule `CN1CC2c3ccccc3Oc3ccc(Cl)cc3C2C1` (centres undefined) [Asenapine maleate] (20 µM), the growth stood at 0.834.

Regarding `CCOC(=O)OC(C)OC(=O)[C@@H]1N2C(=O)[C@@H](NC(=O)[C@H](N)c3ccccc3)[C@H]2SC1(C)C` (some centres undefined) [Bacampicillin hydrochloride] (20 µM), the growth came out at 0.0946.

On to `CCCOc1ccccc1-c1nc2[nH]nnc2c(=O)[nH]1` [Zaprinast] (20 µM), for which the growth came to 1.2.

Regarding `CCCCC(O)c1ccccc1` (centres undefined) [Fenipentol] (20 µM), the growth came to 0.948.

In the case of `CN[C@H](CC(C)C)C(=O)N[C@H]1C(=O)N[C@@H](CC(N)=O)C(=O)N[C@H]2C(=O)N[C@H]3C(=O)N[C@H](C(=O)N[C@H](C(=O)O)c4cc(O)cc(O)c4-c4cc3ccc4O)[C@H](O)c3ccc(c(Cl)c3)Oc3cc2cc(c3O[C@@H]2O[C@H](CO)[C@@H](O)[C@H](O)[C@H]2O[C@H]2C[C@](C)(N)[C@H](O)[C@H](C)O2)Oc2ccc(cc2Cl)[C@H]1O` [Vancomycin hydrochloride] (20 µM), the growth turned out to be 0.17.

As to `N#Cc1ccc(Oc2ccc3c(c2)COB3O)cc1` [Crisaborole] (20 µM), the growth was determined as 1.12.

For the molecule `COc1ccc([C@@H]2Sc3ccccc3N(CCN(C)C)C(=O)[C@@H]2OC(C)=O)cc1` [Diltiazem hydrochloride] (20 µM), the growth came out at 1.01.
